Assay results as given in PubChem BioAssay (NCI).
About 79,000 compounds went through this panel and 15% of them were active in at least one assay; those are over-represented in the sample as a whole. A number with no mark means an inactive call. Active and inactive are the calls of the source. Rule as the data show it: active = growth inhibition above about 70%; inactive = the rest.

What was measured:
[1] = NCI Yeast Anticancer Drug Screen. Data for the rad50 strain (AID 155);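 also: 0% = growth of vehicle-only cultures of the same strain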; settings: S. cerevisiae rad50 strain growth inhibition, hits give high values
Summary of the method: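 Compounds were tested on a yeast strain with an engineered DNA damage repair alteration; the reported value is growth inhibition normalised to vehicle treatment.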

[2] = NCI Yeast Anticancer Drug Screen. Data for the mec2-1 strain (AID 157); settings: S. cerevisiae mec2-1 strain, hits give high values
Summary of the method: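 Strain: mec2-1 (DNA repair/cell cycle alteration). Compound exposure, then growth measured; inhibition expressed relative to vehicle.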

[3] = NCI Yeast Anticancer Drug Screen. Data for the sgs1 mgt1 strain (AID 161);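 also: 0% = growth of cultures given vehicle only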; settings: S. cerevisiae sgs1 mgt1 strain, hits give high values
Summary of the method: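 Mutant yeast exposed to compound; growth scored against vehicle-only wells.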

[4] = NCI Yeast Anticancer Drug Screen. Data for the cln2 rad14 strain (AID 165);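 also: 0% = growth equal to vehicle treated cultures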; settings: S. cerevisiae cln2 rad14 strain, hits give high values
Summary of the method: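 Compounds are applied to the cln2 rad14 yeast strain, and growth is then compared with that of vehicle-treated cultures to give inhibition.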

[5] = NCI Yeast Anticancer Drug Screen. Data for the bub3 strain (AID 167); settings: S. cerevisiae bub3 mutant strain, hits give high values
Summary of the method: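 Growth of a checkpoint-deficient yeast mutant is measured after compound exposure. Values represent inhibition relative to vehicle.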

[6] = NCI Yeast Anticancer Drug Screen. Data for the mlh1 rad18 strain (AID 175); settings: S. cerevisiae mlh1 rad18 strain growth inhibition, hits give high values
Summary of the method: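 Read-out is yeast growth inhibition, calculated against vehicle-only controls. The compound was applied to a strain engineered with DNA damage repair alterations.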

[7] = at 5.0 µM (retest, dose inferred, filed as 0.5)
[8] = at 50.0 µM (retest, dose inferred, filed as 5.0)

Compound	growth inhibition [1, 7]	growth inhibition [1, 8]	growth inhibition ([1]; at 50.0 µM)	growth inhibition [2, 7]	growth inhibition [2, 8]	growth inhibition ([2]; at 50.0 µM)	growth inhibition [3, 7] [%]	growth inhibition [3, 8]	growth inhibition ([3]; at 50.0 µM)	growth inhibition [4, 7]	growth inhibition [4, 8]	growth inhibition ([4]; at 50.0 µM)	growth inhibition [5, 7]	growth inhibition [5, 8]	growth inhibition ([5]; at 50.0 µM)	growth inhibition [6, 7]	growth inhibition [6, 8]	growth inhibition ([6]; at 50.0 µM)
NNC(=O)c1c(SCc2ccccc2)nc2c3ccccc3ccn12	40%	93% (active)	51.5%	22%	83% (active)	35%	42	90% (active)	52.6%	24%	87% (active)	38.8%	33%	69%	39.1%	33%	93% (active)	81.3% (active)
N#CC(C#N)=C1CCC(CC2CCCCC2)CC1 (configuration not stated)	-117%	96% (active)	98.6% (active)	-49%	96% (active)	98.6% (active)	-60	96% (active)	98% (active)	-56%	97% (active)	98.5% (active)	-58%	97% (active)	98% (active)	-92%	96% (active)	98.5% (active)
CC1(C)N=C(N)N=C(N)N1c1cccc(CCCCC(=O)CCl)c1	15%	89% (active)	95.8% (active)	0%	72% (active)	95% (active)	-5	79% (active)	95.9% (active)	-5%	62%	81.6% (active)	-5%	51%	86.7% (active)	-18%	91% (active)	97.8% (active)
CS(=O)(=O)c1snc(N)c1C#N	11%	73% (active)	40.9%	23%	85% (active)	47.5%	17	80% (active)	50.6%	6%	61%	-10.1%	29%	89% (active)	-9.75%	18%	85% (active)	68.4%
NC(CCC(=O)NC(CS(=O)(=O)O)C(=O)O)C(=O)O (configuration not stated)	1%	6%	13.2%	3%	2%	12.8%	3	5%	79.7% (active)	3%	4%	93.5% (active)	-3%	-6%	13.4%	-3%	-2%	85.9% (active)
C=C1CC(Cn2ccc(=O)[nH]c2=O)(c2ccc(Cl)cc2)OC1=O (configuration not stated)	11%	64%	47.9%	-4%	85% (active)	49.8%	-22	80% (active)	70% (active)	27%	35%	39.5%	6%	87% (active)	65.8%	19%	81% (active)	74.1% (active)
CCNC(=S)NNC(=S)NNc1ccccc1	52%	98% (active)	41.3%	63%	100% (active)	38.5%	31	70% (active)	66.8%	45%	63%	3.85%	36%	77% (active)	60.5%	47%	100% (active)	38.5%
Cn1cc(NC(=O)Nc2cc(C(=O)Nc3cc(C(=O)Nc4ccc5cc(S(=O)(=O)O)cc(S(=O)(=O)O)c5c4)n(C)c3)n(C)c2)cc1C(=O)Nc1cc(C(=O)Nc2ccc3cc(S(=O)(=O)O)cc(S(=O)(=O)O)c3c2)n(C)c1	68%	98% (active)	91% (active)	36%	99% (active)	93.7% (active)	69	99% (active)	93.5% (active)	33%	99% (active)	92.7% (active)	44%	98% (active)	92.5% (active)	76% (active)	98% (active)	90.8% (active)
CCCCCCCCCCCCCCCCOP(=O)([O-])OCC[N+](C)(C)C	99% (active)	99% (active)	99.8% (active)	99% (active)	100% (active)	99.6% (active)	66	100% (active)	99.6% (active)	97% (active)	99% (active)	99.2% (active)	99% (active)	99% (active)	99.7% (active)	98% (active)	99% (active)	99.8% (active)
